This is part of a sample that, as a whole, favours compounds with a hit. Of some 79,000 tested, about 15% had one in any assay. The source made the active and inactive calls. Cut-off read from the data, not from the text of the source: active = growth inhibition above about 70%; inactive = the rest.
Assays:
[1] = NCI Yeast Anticancer Drug Screen. Data for the rad50 strain (AID 155);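 note: 0% = growth of vehicle-only cultures of the same strain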; conditions: S. cerevisiae rad50 strain growth inhibition; at 50.0 µM; stronger effect = higher value
Outline: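 Genetically altered yeast (DNA repair pathway); compound treatment; growth inhibition vs vehicle ctrl.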

[2] = NCI Yeast Anticancer Drug Screen. Data for the mec2-1 strain (AID 157); conditions: S. cerevisiae mec2-1 strain, at 50.0 µM, stronger effect = higher value
Outline: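 mec2-1 yeast strain, carrying an alteration in DNA damage repair or cell cycle control, was exposed to compounds; growth inhibition was measured relative to vehicle-treated controls.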

[3] = NCI Yeast Anticancer Drug Screen. Data for the sgs1 mgt1 strain (AID 161);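 note: 0% = growth of cultures given vehicle only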; conditions: S. cerevisiae sgs1 mgt1 strain, at 50.0 µM, stronger effect = higher value
Outline: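 Percent growth inhibition was derived by comparing compound-exposed mutant yeast with vehicle-exposed cultures. The strain carries alterations in DNA damage repair.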

[4] = NCI Yeast Anticancer Drug Screen. Data for the cln2 rad14 strain (AID 165);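 note: 0% = growth equal to vehicle treated cultures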; conditions: S. cerevisiae cln2 rad14 strain, at 50.0 µM, stronger effect = higher value
Outline: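 Yeast carrying cln2 and rad14 alterations (cell cycle control and DNA damage repair) were exposed to compounds. Growth inhibition was measured against vehicle-treated controls.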

[5] = NCI Yeast Anticancer Drug Screen. Data for the bub3 strain (AID 167); conditions: S. cerevisiae bub3 mutant strain, at 50.0 µM, stronger effect = higher value
Outline: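 Yeast carrying a defined mutation is treated with each compound, and growth is compared with that of vehicle-exposed cells to give inhibition.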

[6] = NCI Yeast Anticancer Drug Screen. Data for the mlh1 rad18 strain (AID 175); conditions: S. cerevisiae mlh1 rad18 strain growth inhibition; at 50.0 µM; stronger effect = higher value
Outline: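 Growth inhibition of the yeast strain was measured after compound exposure and expressed relative to vehicle-treated controls. The strain carries defined defects in DNA damage repair.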

Measured: growth inhibition

C=C(Br)CNC(=O)Nc1ccccn1
inactive: [1] -10.2% | [2] 4.55% | [3] -3.3% | [4] -4.15% | [5] -4.85% | [6] -8.75%

CC1(O)CC(C(F)(F)F)(C(F)(F)F)OC1=O (stereo not given)
inactive: [1] -20.9% | [2] -42.7% | [3] -7.75% | [4] -28.9% | [5] -2.25% | [6] -13.9%

O=C(O)C(O)C(O)C(O)C(O)C(=O)O.[NH-]C1CCCCC1[NH-].[Pt+2] (stereo not given)
inactive: [1] 8.15% | [2] -3.25% | [3] -1.55% | [4] 12.9% | [5] 8.25% | [6] 6.75%

CCCCCCCCCC1(C(=O)OCC)OC1(C)C (stereo not given)
inactive: [1] 8.55% | [2] -15.8% | [3] 5.75% | [4] 10.5% | [5] 15.2% | [6] -11.8%

CCOC(=O)NCC(Cl)(Cl)Cl
inactive: [1] -4.6% | [2] 0.25% | [3] -11.1% | [4] -51.4% | [5] 6.6% | [6] -6.7%

O=[N+]([O-])c1ccccc1C1N2CCCCC2[C@@H]2c3[nH]c4ccccc4c3CCN12 (stereo not given in full)
inactive: [1] 0.2% | [2] -11.9% | [3] 3.3% | [4] 1.85% | [5] 3.05% | [6] 8.3%

CC1CN(CNC(=O)NCN2CC(C)OC(C)C2)CC(C)O1 (stereo not given)
inactive: [1] 15.7% | [2] -3.7% | [3] 24.8% | [4] 11.9% | [5] 0.95% | [6] -0.8%

CC1(C)OC1(C(=O)C=[N+]=[N-])c1ccccc1 (stereo not given)
inactive: [1] -14.8% | [2] -17.8% | [3] -23.9% | [4] -15.8% | [5] -13.6% | [6] -29.4%

O=C(NC1CC1)c1ccccc1
inactive: [1] 5.8% | [2] 1.6% | [3] 4.7% | [4] -5.9% | [5] 1.85% | [6] -15.7%

COC(=O)/C=C/C=C/C(=O)OC
inactive: [1] -4.85% | [2] -1.7% | [3] -2.6% | [4] -41.9% | [5] -30.1% | [6] 3.85%

CC1CCC(=N\O)/C(=N/O)C1 (stereo not given)
inactive: [1] 5.9% | [2] -19.3% | [3] -21.9% | [4] -12.1% | [5] 0.65% | [6] -5.3%

Cc1ccc(S)c(C(O)(C(F)(F)F)C(F)(F)F)c1
inactive: [1] -4.75% | [2] 3.65% | [3] 11.7% | [4] 3.55% | [5] 8.3% | [6] 23.2%

Cc1ccccc1N1CCN(CC(O)Cc2ccccc2)CC1 (stereo not given)
inactive: [1] 19.6% | [2] 10% | [3] 12.1% | [4] -6.85% | [5] 15.1% | [6] 21.1%

CC(C)(C)COc1ccc2c(c1)C1=NC2=NC2=NC(=NC3=NC(=NC4=NC(=N1)c1ccc(OCC(C)(C)C)cc14)c1ccc(OCC(C)(C)C)cc13)c1ccc(OCC(C)(C)C)cc12
inactive: [1] 12.8% | [2] 1.1% | [3] -10.1% | [4] -14.6% | [5] -5.45% | [6] 18.4%

O=c1[nH]nc(Cc2ccccc2)n1/N=C\c1ccccc1
inactive: [1] -38.6% | [2] -20.6% | [3] -28.1% | [4] -11.3% | [5] -16.1% | [6] -43.2%

C=CCOC(=O)Oc1ccc(Cl)cc1Cl
inactive: [1] 9.75% | [2] 0.3% | [3] 3.3% | [4] -10.3% | [5] 21.4% | [6] 18.5%

CCN(CC)CC1c2ccccc2C(CNc2ccccc2)N1C (stereo not given)
inactive: [1] 4.5% | [2] 29.4% | [3] -10.1% | [4] 14.2% | [5] 5.65% | [6] 7.65%

COc1cc(/C=C(/C#N)C(N)=O)cc(OC)c1OC
inactive: [1] 15.6% | [2] 10.6% | [3] 18.9% | [4] 12.3% | [5] 11.1% | [6] 14.8%

Cc1cc(C)c(C)c(CC(C)(CI)CI)c1C
inactive: [1] 20.3% | [2] -13.2% | [3] -4.7% | [4] 0.65% | [5] -8.05% | [6] -3.6%

CCOC(=O)NN1C(=O)c2cccc3c([N+](=O)[O-])ccc(c23)C1=O
inactive: [2] 61.9%
active: [1] 86.2% | [3] 93.5% | [4] 88.4% | [5] 78.3% | [6] 85.8%
